# Screening results: PubChem, National Center for Advancing Translational Sciences (NCATS)
# KCNH2 WT inh: qHTS for Inhibitors of KCHN2 3.1: Wildtype qHTS. Voltage-gated inwardly rectifying potassium channel KCNH2 (Homo sapiens), Q12809. U2OS, BacMam KCNH2, thallium flux FluxOr; active compounds read low. activity change, % at 1.84 µM. 0.37% of 340,000 active;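 active = maximum activity change below -70%; inconclusive = maximum activity change between -70% and -50%; inactive = maximum activity change above -50%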
#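 U2OS cells transduced with wild-type KCNH2 virus are loaded with FluxOr dye for 45 min, and thallium flux is measured in kinetic reads before and after stimulation buffer. Rate constants are normalized to DMSO controls.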
# Mm-Cpn inhibitor: Inhibitors of TCP-1 ring complex (TRiC) of Methanococcus maripaludis (MmCpn): qHTS. Chaperonin Mm-Cpn (Methanococcus maripaludis). Potency, µM (highest dose often 76.9 µM), usual class: inhibitors. purified Mm-Cpn ATPase, ADP Transcreener TR-FRET. 0.031% of 330,000 active; also: nearly all actives have a fitted effect of over 80% in size
#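 ATP (10 uM final) was added to archaeal chaperonin (25 nM final) after 10 min exposure to test compound at 37°C; after 30 min further incubation, ADP was detected by competitive TR-FRET.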
# KCNH2 3.1 inh: qHTS for Inhibitors of KCHN2 3.1: Mutant qHTS | Potassium voltage-gated channel subfamily H member 2, brain isoform KCNH2 3.1 (human) | U2OS KCNH2 3.1, thallium flux FluxOr; active compounds read low | activity change, % (tested at about 1.8 µM) | 0.95% of 340,000 active;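 active = maximum activity change below -70%; inconclusive = maximum activity change from -70% to -50%; inactive = maximum activity change above -50%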;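 also: thallium influx rate constant from kinetic fluorescence after stimulation buffer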
#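 FluxOr-based Tl+ influx in U2OS cells transduced with KCNH2 3.1 virus; rate constants normalized to DMSO controls.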
# uPA generation: qHTS for Inhibitors of Cell Surface uPA Generation; Potency, µM (top dose mostly 38.3 µM), most hits filed as inhibitors; cell surface uPA generation assay, qHTS; 0.31% of 330,000 active; active = well fitted inhibition curve with a large enough effect; inconclusive = small, poorly fitted or top-dose-only effect; inactive = no such curve, though single readings can be large or run the other way; tested in mouse RAW 264.7 cells; also: nearly all actives have a fitted effect of over 55% in size
# p53 reactivator: qHTS assay for re-activators of p53 using a Luc reporter. H1299 p53-A138V BP100-luciferase reporter, luminescence, 24 h. Potency, µM (top dose mostly 92.2 µM), most hits filed as activators. 0.063% of 320,000 active; also: nearly all actives have a fitted effect of over 45% in size
#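 p53-null H1299 cells stably carrying temperature-sensitive p53-A138V and a BP100-luciferase reporter were pinned with compounds (4-point, 1:5 series) and held 24 hrs at 37 deg C. Luminescence was read 10 min after detection reagent.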
# S-ASM inh: Inhibitors of Secretory Acid Sphingomyelinase (S-ASM): qHTS. placental ASM, HMU-PC fluorogenic substrate, 60 min. 0.006% of 340,000 active. Potency, µM (highest dose often 57.5 µM), most hits filed as inhibitors
# Target sequence (P17405 47-631 limits assumed): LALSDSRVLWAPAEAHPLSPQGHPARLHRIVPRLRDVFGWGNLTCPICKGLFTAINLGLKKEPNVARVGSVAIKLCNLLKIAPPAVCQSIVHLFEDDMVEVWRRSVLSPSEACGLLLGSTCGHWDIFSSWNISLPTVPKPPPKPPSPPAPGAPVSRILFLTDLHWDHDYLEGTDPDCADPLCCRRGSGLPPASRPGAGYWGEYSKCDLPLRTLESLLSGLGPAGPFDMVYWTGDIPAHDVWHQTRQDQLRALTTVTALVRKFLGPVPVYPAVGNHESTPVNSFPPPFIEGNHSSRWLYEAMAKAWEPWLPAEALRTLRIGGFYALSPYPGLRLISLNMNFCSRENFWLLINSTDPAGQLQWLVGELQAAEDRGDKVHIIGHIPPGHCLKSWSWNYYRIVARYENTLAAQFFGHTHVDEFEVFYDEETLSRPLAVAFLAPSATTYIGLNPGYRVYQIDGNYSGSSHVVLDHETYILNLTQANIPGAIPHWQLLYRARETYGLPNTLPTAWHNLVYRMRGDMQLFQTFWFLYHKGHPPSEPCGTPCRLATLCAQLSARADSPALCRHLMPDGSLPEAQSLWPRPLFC
#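 Fluorescence read-out (Ex 386 nm, Em 447 nm) after stopping the reaction at pH 10. Enzyme: ASM from human placenta; substrate HMU-PC0, 9 uM final; 60 min, 37 °C. Compound preincubation 10 min, ambient temperature.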
# Numbers stand for hits; - = inactive; ? = inconclusive; . = no result shown. An excerpt weighted towards active compounds, which were near 1.4% of everything screened. Unless noted, calls follow the shape of the dose curve; as a rule, active = well fitted curve in the direction sought with a large enough effect; inconclusive = small, poorly fitted or top-dose-only effect, or another doubt; inactive = no such curve, though single readings can be large; an effect the other way counts as inactive or inconclusive.
SMILES,KCNH2 WT inh,Mm-Cpn inhibitor,KCNH2 3.1 inh,uPA generation,p53 reactivator,S-ASM inh
CN1CCN(c2ccccc2NC(=O)c2ccc([N+](=O)[O-])o2)CC1,-,-,-,4.5µM,-,-
C[C@@H]1c2ccccc2N2C[C@H](Cc3ccc(C(=O)c4ccccc4)cc3)C[C@@H]12,-,.,-,.,.,.
CC(NC(=O)COC(=O)CN1C(=O)NC2(CCCC2)C1=O)c1ccc(F)cc1 (stereo not given),-,.,-,-,.,.
CCOCCCN(C)C1CCN(C(=O)c2oc3ccccc3c2NC(=O)Cc2ccc(F)cc2)CC1,-107.5,-,-82.9,-,-,-
O=C(CSc1ccc(-c2ccccn2)nn1)NCc1ccccc1,-115,-,-,-,-,-
Cc1ccc(C)c(NC(=O)CCC(=O)NNC(=S)Nc2ccccc2)c1,-,-,-,-,-,-
O=C(Cn1ccc(=O)[nH]c1=O)Nc1nccs1,-,.,-,.,.,.
Cc1ccc(NCc2nnc(SCc3ccc(C#N)cc3)n2Cc2ccco2)c(C)c1,-97,-,?,-,-,-
COc1ccc(CN2CCCC(C(=O)c3ccc(SC)cc3)C2)cc1Cn1cccn1 (stereo not given),-96,-,-82,-,-,-
O=C(Nc1ccc(CN2CCOCC2)cc1)c1ccc(Br)cc1,-,-,-,-,?,-
CN(C)c1cc[n+](CC(=O)c2ccc(-c3ccccc3)cc2)cc1,-,-,-,7.1µM,-,-
CC(C)CCC(CCNCc1ccccn1)c1ccc2c(c1)OCO2 (stereo not given),?,-,-95,-,-,-
COc1cc([N+](=O)[O-])cc2sc(NC(C)=O)nc12,-,-,-,10µM,-,-
O=C(CN1C(=O)NC2(CCCCCC2)C1=O)NCc1ccc(Cl)cc1,-,-,-,-,-,-
CCOc1ccc(N2CC(C(=O)NCC(=O)Nc3ccc(F)c(F)c3F)CC2=O)cc1 (stereo not given),-,-,-,-,-,-
CC1(c2nc3ccccc3cc2C#N)OCCO1,-,.,-,.,.,.
Cn1c2cc(B(O)O)sc2c2cnn(Cc3ccc(F)cc3F)c(=O)c21,.,-,.,.,.,.
COc1ccc(CN(C(C)=O)c2cc(C)c([N+](=O)[O-])cc2OC)cc1OC,-,.,-,.,.,.
CCOc1ccc(N2CC(O)(c3cccs3)[N+]3=C2CCCC3)cc1 (stereo not given),?,-,-102,-,-,-
CCC(c1ccccc1)c1nnc(NC(=O)c2ccco2)s1 (stereo not given),-,-,-117,-,-,-
Cc1ccc(NC(=O)CN2C(=O)NC3(CCCc4ccccc43)C2=O)c([N+](=O)[O-])c1 (stereo not given),-,-,?,-,-,-
Oc1ccc(-c2csc(Nc3ccccn3)n2)cc1O,-,-,-,4µM,?,-
O=C1/C(=C/c2cccnc2)CC/C1=C\c1cccnc1,-,-,-,-,-,-
COc1ccc(Cl)cc1NC(=O)CN(C)C(=O)c1ccc(C)s1,-,-,-,-,-,-
COc1ccc(CCC2(C)NC(=O)N(C(C)C(=O)Nc3ccccc3F)C2=O)cc1 (stereo not given),-,-,-,-,-,-
SMILES,KCNH2 WT inh,Mm-Cpn inhibitor,KCNH2 3.1 inh,uPA generation,p53 reactivator,S-ASM inh
Cn1c(N)c(C(=O)c2cc(-c3ccccn3)nc3ccccc23)c(=O)[nH]c1=O,-101,-,-,-,-,-
CCc1nccn1S(=O)(=O)c1ccc2ccc(C)cc2c1,-,-,-71,-,-,-
O=C(Cn1ncc2c([nH]c3ccccc32)c1=O)NCC1CCN(Cc2ccc(F)cc2)CC1,-,-,-98,-,-,-
Cc1ccc(-c2nnn(CC(=O)N(CC(=O)NC3CCCC3)c3cccc(F)c3)n2)o1,-,-,-,-,-,-
C=CCn1c(SCC(=O)N2CCCC2=O)nc2sc(CC)cc2c1=O,-,-,-,-,-,-
Nc1ccc2c(c1)C(=O)c1cc(Cl)c(Cl)cc1-2,-,.,-,-,.,-
COC(=O)c1sc(S(=O)(=O)N2CCCCC2)c(C(=O)OC)c1C,-,-,-187,-,-,-
O=C(/C=C/c1ccc(Cl)c([N+](=O)[O-])c1)Nc1ccc(NC(=O)c2ccco2)cc1,-,-,-119.4,-,-,-
O=C(NCc1ccc(F)cc1)C1CCCN1S(=O)(=O)c1cccc2nsnc12 (stereo not given),-251,-,-,-,-,-
COc1ccc(C2Nc3ccccc3C(=O)N2Cc2ccco2)cc1COc1ccc([N+](=O)[O-])cc1 (stereo not given),-,-,-80,-,-,-
C=CCn1c2[n+](c3ccccc3c1=O)CCCCC2,-,-,-113,-,-,-
O=C1C=CC(=C(c2ccc(O)cc2)c2ccc(O)cc2)C=C1,-,-,-,2µM,-,-
OC1(c2cccs2)CN(c2ccccc2)C2=[N+]1CCCC2 (stereo not given),-,-,-,-,-,-
COc1ccc(C2=NOC(C(=O)Nc3ccc4c(c3)OCCO4)C2)cc1OC (stereo not given),-,-,-,-,-,-
NC(=O)c1cc(Cl)ccc1OCC(=O)Nc1ccc2c(c1)OCO2,-,-,-,6.3µM,.,-
Nc1ccc(S(=O)(=O)c2cc(O)c3ccccc3c2O)cc1,-,.,-,-,.,-
Oc1ccc(/C=C/c2cc(O)cc(O)c2)cc1,-,-,-,6.3µM,?,-
Cc1ccc(C)c(N2CCN(CCCNC(=O)Cn3cccc3C(=O)c3ccccc3C)CC2)c1,-75,-,-84,-,-,-
O=C(NC1CCN(C(=O)Nc2cccc(Cl)c2)CC1)C1CCCCC1,-,-,-73,-,-,-
Cc1ccc(S(=O)(=O)N(C)C)cc1NC(=O)CSc1nnc(C2CC2)n1C1CC1,-,-,-,-,-,-
CCCCC#Cc1ccc2c(c1)COc1c3ccccc3nn1-2,-,-,-,-,-,-
C[C@@H]1CN([C@H](C)CO)C(=O)c2cc(C#CC(C)(C)O)cnc2O[C@@H]1CN(C)C(=O)C1CC1,-,.,-,.,.,.
Cc1ccccc1CCN(CC(=O)NCc1ccc(F)cc1)C(=O)c1csnn1,-,-,-,-,-,-
O=C(O)Cn1ccc2cc(S(=O)(=O)N3CCCCC3)ccc21,-,.,-,.,.,.
Cn1c(CCn2ccccc2=O)nc2cc(NC(=O)COc3ccccc3)ccc21,-,-,-,-,-,-
